Source: PubChem BioAssay
3T3 cytotox = NIH 3T3 cell cytotoxicity. NIH 3T3 viability, CellTiter-Glo ATP luminescence, 48-72 h. Potency, µM (top dose mostly 96.7 µM), without a hit: top-dose activity change, negative = cytotoxicity, most hits filed as inhibitors. 94,000 compounds, 4.3% hits; further: nearly all actives have a fitted effect of over 55% in size
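ATP-dependent luminescence (CellTiter-Glo) served as the viability signal for NIH 3T3 cells treated with compound for 48 or 72 hr at 37 °C.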
FLuc inh = blocks purified firefly luciferase enzyme activity; 76,000 compounds, 2.5% hits; P08659; AID 1347043; purified P. pyralis luciferase, luminescence, biochemical; Potency, µM (highest dose often 115 µM), actives largely listed as inhibitors; further: nearly all actives have a fitted effect of over 65% in size
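Purified P. pyralis luciferase (10nM final) in 50mM Tris acetate pH 7.5, 10mM Mg acetate, 0.01% Tween-20, 0.05% BSA with 10uM D-luciferin and 10uM ATP. Compounds titrated qHTS. Luminescence imaged on CCD.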
GPT2 inhibitor = inhibitors of human GPT2 alanine aminotransferase. Recombinant GPT2, coupled pyruvate oxidase/HRP Amplex Red fluorescence. Q8TD30. AID 1671188. 100,000 compounds, 0.25% hits. Potency, µM (top dose mostly 57.7 µM), for the others: at the top dose activity change, negative = inhibition, actives largely listed as inhibitors; further: nearly all actives have a fitted effect of over 60% in size
Target sequence (Q8TD30 whole entry, looked up): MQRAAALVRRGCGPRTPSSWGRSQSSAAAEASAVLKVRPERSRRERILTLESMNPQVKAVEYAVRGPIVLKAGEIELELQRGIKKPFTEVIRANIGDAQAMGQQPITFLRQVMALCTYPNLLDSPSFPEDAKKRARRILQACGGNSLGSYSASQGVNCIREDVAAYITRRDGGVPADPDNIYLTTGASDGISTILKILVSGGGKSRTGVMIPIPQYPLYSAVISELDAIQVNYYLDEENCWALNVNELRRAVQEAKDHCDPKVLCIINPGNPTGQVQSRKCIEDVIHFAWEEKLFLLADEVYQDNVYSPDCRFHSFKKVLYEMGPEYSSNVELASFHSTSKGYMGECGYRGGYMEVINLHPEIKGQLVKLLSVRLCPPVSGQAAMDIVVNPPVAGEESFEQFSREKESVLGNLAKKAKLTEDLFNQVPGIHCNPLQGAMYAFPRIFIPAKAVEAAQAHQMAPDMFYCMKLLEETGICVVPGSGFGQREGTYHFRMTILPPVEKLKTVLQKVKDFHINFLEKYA
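Fluorescence read-out: pyruvate from GPT2 turnover coupled to pyruvate oxidase, HRP and Amplex Red (0.2mM ThPP, 0.2U/mL PO and HRP, 50uM Amplex final). Substrates 250uM a-KG, 2mM L-alanine; enzyme 10ng/uL; 30 min RT.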
HEK293 tox = cytotoxic compounds in HEK 293 cells. Potency, µM (titrated, usually from 115 µM), without a hit: at the highest dose activity change, negative = cytotoxicity, actives largely listed as inhibitors. 94,000 compounds, 6.6% hits. HEK 293 viability, ATP luminescence (CellTiter-Glo), 48-72 h. AID 1345083; further: nearly all actives have a fitted effect of over 60% in size
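qHTS cytotoxicity; HEK 293, 250 cells/well; compound pinned; 48 or 72 hr, 37 degree Celsius, 5% CO2, 95% humidity; CellTiter-Glo, 10 min RT; luminescence (ATP).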
NPR1 antag = antagonists of human natriuretic peptide receptor Npr1 | P16066 | HEK293 hNpr1 GloSensor cGMP, ANP-stimulated luminescence | Potency, µM (doses to about 46.3 µM), inactives show top-dose activity change, negative = inhibition, actives largely listed as inhibitors | 76,000 compounds, 1.6% hits; calls by dose curve; further: nearly all actives have a fitted effect of over 60% in size
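Compound pre-incubated 30 min at room temperature on GloSensor-loaded HEK293 cells stably carrying hNpr1 and the pGS-40F cGMP biosensor. Stimulation uses hNppA at 0.1 nM final; luminescence is taken at baseline and 20 min post-agonist.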
* marks the source's active call; other numbers are inactive results; ! = a repeat was not active; [ ] = another dose, or the depositor's remark. Shown are actives, neighbours in structure and some others; about 10% of the full set was active somewhere. Unless noted, the call rests on the fitted dose curve; in most records, active means well fitted curve in the direction sought with a large enough effect; inconclusive means small, poorly fitted or top-dose-only effect, or another doubt; inactive means no such curve, though single readings can be large; an effect the other way counts as inactive or inconclusive. On the % scale 0 is the no-effect control and ±100 the full control effect; potency means the concentration at half of the fitted maximal effect.

O=C1C(OCC2CC2)C2(CCCCC2)N1C1CCN(Cc2cccnc2)CC1 (centres undefined) was read as 3T3 cytotox -15%, FLuc inh inactive, GPT2 inhibitor -1%, HEK293 tox inconclusive and NPR1 antag 4%.
COc1ccc(-c2ccc3ncc(Nc4ccc(C(N)=O)cc4)n3n2)cc1OC was read as 3T3 cytotox 18µM*, FLuc inh inactive, GPT2 inhibitor -15%[88.5 µM], HEK293 tox inconclusive and NPR1 antag 2%[70.6 µM].
Oc1ccc(C(O)CNCCCCCCNCC(O)c2ccc(O)c(O)c2)cc1O (centres undefined) was read as GPT2 inhibitor -20%.
For CN1CCCC12Cc1ccccc1CN(S(=O)(=O)c1ccccc1)C2 (centres undefined) the results were 3T3 cytotox inconclusive, GPT2 inhibitor -2% and HEK293 tox inconclusive.
For Cc1ccc(-c2nccn3cc(C(=O)NCC(C)C)nc23)cc1 the results were 3T3 cytotox inconclusive, FLuc inh inactive, GPT2 inhibitor -13%, HEK293 tox 40µM* and NPR1 antag -8%.
For COc1ccc(OCC(O)CN2CCC(=O)N(CC(C)(C)C)Cc3cc4c(cc32)OCO4)cc1 (centres undefined) the results were 3T3 cytotox inconclusive and HEK293 tox 50µM*.
Fc1ccc2nc(CO[C@H]3CN(Cc4ccc5ccccc5n4)C[C@H]3F)[nH]c2c1 was read as 3T3 cytotox inconclusive, FLuc inh inconclusive, GPT2 inhibitor 5%[88.5 µM], HEK293 tox 89µM* and NPR1 antag inconclusive.
COCCn1c(C)nnc1-c1cc(-c2ccc(OC)c(OC)c2)ccn1 was read as 3T3 cytotox 89µM*, FLuc inh inactive, GPT2 inhibitor inactive, HEK293 tox 2%[172 µM] and NPR1 antag 2%[70.6 µM].
Screening CCCCC1CCCN1C(=O)c1coc(COc2cccc(F)c2F)n1 (centres undefined) returned 3T3 cytotox inconclusive, FLuc inh inactive, GPT2 inhibitor inactive[11.5 µM], HEK293 tox inconclusive and NPR1 antag -2%.
C[C@@H]1C(=O)O[C@H]2[C@H]1CC[C@@]1(C)Cc3sc(Nc4ccc(O)cc4)nc3[C@@H](C)[C@H]21 was read as 3T3 cytotox 63µM*, FLuc inh inconclusive, GPT2 inhibitor inconclusive, HEK293 tox 35µM* and NPR1 antag inconclusive.
`COc1cccc(CC(=O)N2CCCN(C)c3ccccc32)c1` gave 3T3 cytotox -5%, FLuc inh inactive, GPT2 inhibitor inactive, HEK293 tox inconclusive and NPR1 antag -11%.
COc1ccc(Nc2ccnc(N3CCCC(C(=O)NCCc4ccccc4F)C3)n2)cc1 (centres undefined) was read as 3T3 cytotox inconclusive, GPT2 inhibitor -37% and HEK293 tox 22µM*.
For COc1cccc(C(=O)N2CCC(c3n[nH]c(=O)n3-c3ccc(C)cc3)CC2)c1 the results were 3T3 cytotox 35µM*, FLuc inh inactive, GPT2 inhibitor inactive, HEK293 tox -6% and NPR1 antag 3%.
Screening COc1ccc(-c2cc(C[C@@H]3CC[C@H](O)[C@@H](CNC4CCN(C)CC4)O3)no2)cc1 returned 3T3 cytotox inconclusive, FLuc inh inconclusive, GPT2 inhibitor -10%[88.5 µM], HEK293 tox inconclusive and NPR1 antag -25%[70.6 µM].
For Cc1nn(CCC#N)c(C)c1[C@@H]1C=C[C@@H](NC(=O)NC(C)C)C1 the results were 3T3 cytotox inconclusive, FLuc inh inactive, GPT2 inhibitor inconclusive, HEK293 tox 0%[172 µM] and NPR1 antag 7%[70.6 µM].
`O[C@@H]1C[C@@H](c2nc(-c3ccc4c(c3)OCO4)no2)N(CC2CC2)C1` gave 3T3 cytotox -27%[174 µM], FLuc inh 22µM*, GPT2 inhibitor inactive, HEK293 tox inconclusive and NPR1 antag -13%[70.6 µM].
CC1(COCC2CC2)COc2ccc(C(=O)Nc3cccc([S+](C)(=O)[O-])c3)cc2N1 (centres undefined) was read as 3T3 cytotox inconclusive, FLuc inh inactive, GPT2 inhibitor inactive, HEK293 tox 100µM* and NPR1 antag -21%[70.6 µM].
`O=C(NCc1ccc(C(F)(F)F)cc1)c1cc(-c2ccsc2)c2nncn2n1` gave 3T3 cytotox inconclusive, GPT2 inhibitor 3% and HEK293 tox inconclusive.
C=CCN1C[C@@H]2C[C@@H](C(N)=O)N(C(=O)CC3CCCC3)c3cccc(c32)[S+]1(=O)[O-] was read as 3T3 cytotox inconclusive, GPT2 inhibitor inactive and HEK293 tox inconclusive.
O=C(Nc1cc(C2CC2)nn1-c1ccccc1)c1ccc(Cl)cc1 was read as 3T3 cytotox -26%, GPT2 inhibitor 0% and HEK293 tox -20%.
For CCOc1ccc(NC(=O)c2ccc3c(c2)N(CC)C2CCCCN2C3=O)cc1 (centres undefined) the results were 3T3 cytotox 22µM*, FLuc inh inactive, GPT2 inhibitor 0%, HEK293 tox 32µM* and NPR1 antag -9%.
For O=C(Nc1cccnc1)c1nc2c(o1)CCN(Cc1cccs1)CC2 the results were 3T3 cytotox inconclusive, FLuc inh inconclusive, GPT2 inhibitor -30%[88.5 µM], HEK293 tox 89µM* and NPR1 antag -19%[70.6 µM].
CN1CCCCCC(O)c2cc(C(=O)NCCc3ccncc3)ccc21 (centres undefined) was read as 3T3 cytotox inconclusive, FLuc inh inactive, GPT2 inhibitor inactive, HEK293 tox inconclusive and NPR1 antag 2%.
Screening O=C(NC1CCCN(c2ccnc3ccnn23)C1)c1ccc2c(c1)OCO2 (centres undefined) returned 3T3 cytotox inconclusive, GPT2 inhibitor 0% and HEK293 tox 35µM*.
For Cc1cc(C)c(CNC(=O)c2nc(-c3cccc(O)c3)cc3[nH]ccc23)c(=O)[nH]1 the results were 3T3 cytotox 50µM*, FLuc inh inconclusive, GPT2 inhibitor -6%[88.5 µM], HEK293 tox 79µM* and NPR1 antag 3%[70.6 µM].
For CCc1cn[nH]c1C1CCCN(C(=O)c2oc3cc(C)ccc3c2C)C1 (centres undefined) the results were 3T3 cytotox 45µM*, FLuc inh inactive, GPT2 inhibitor -2%, HEK293 tox inconclusive and NPR1 antag -3%.
For C#CCNC(=O)C1=NOC2CN(C(=O)c3ccn(C)n3)CC12 (centres undefined) the results were 3T3 cytotox -12%, GPT2 inhibitor inactive and HEK293 tox -7%.
`CCN1C(=O)CCc2cc(NC(=O)c3cncc(Br)c3)ccc21` gave 3T3 cytotox -22%, FLuc inh inactive, GPT2 inhibitor 2%, HEK293 tox inconclusive and NPR1 antag 1%.
For O=C(c1ccccc1)N1CCC2(C1)C(=O)N(CCc1ccccc1)c1ccccc12 (centres undefined) the results were 3T3 cytotox inconclusive, FLuc inh inactive, GPT2 inhibitor inactive, HEK293 tox 35µM*! and NPR1 antag -11%.
Cc1cccc(C2c3cc(OCc4nc(C(=O)NC(C)C)co4)ccc3CCN2C(=O)C2CC2)c1 (centres undefined) was read as 3T3 cytotox 14µM*, FLuc inh inactive, GPT2 inhibitor inactive, HEK293 tox 18µM* and NPR1 antag -16%.
